Inconclusive results are not listed. Calls of active or inactive are those of the source. Unless noted, calls follow the shape of the dose curve; as a rule, active = well fitted curve in the direction sought with a large enough effect; inconclusive = small, poorly fitted or top-dose-only effect, or another doubt; inactive = no such curve, though single readings can be large; an effect the other way counts as inactive or inconclusive.
What was measured:
[1] = Cell Viability - BJ (AID 421; calls by dose curve;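 also: potency is read from the fitted curve at half-maximal effect; cells exposed to compound for 40 hours at 37 °C before readout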); settings: BJ fibroblast viability, qHTS
How it was run: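 Cytotoxicity in human BJ foreskin fibroblasts is scored as loss of cellular ATP after a 40-hour exposure, measured by luciferase luminescence. Controls are DMSO and 100 uM tamoxifen.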

[2] = Cell Viability - Jurkat (AID 426;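 active = dose-dependent loss of cell ATP signal giving a full or clear fitted curve, ranked by lower potency value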; also: potency is read from the fitted curve at half-maximal effect); settings: qHTS
How it was run: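 Jurkat (Clone E6-1) cells, 5000/well in complete medium, exposed to compounds for 40 hr at 37C; intracellular ATP measured by CellTiter-Glo luminescence after 20 min at room temperature. AC50 from Hill fits.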

[3] = Cell Viability - Hek293 (AID 427;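 active = compounds whose dose-response curve shows a full or clear partial loss of cell viability, called from curve shape rather than a numeric limit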;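 also: potency is read from the fitted curve at half-maximal effect; cells exposed to compound for 40 hours at 37 °C before reading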); settings: qHTS
How it was run: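 qHTS, human embryonic kidney (adenovirus-transformed) cells; 40 hr cpd, 37 °C; CellTiter-Glo ATP luminescence. Norm: DMSO = 0, 100 uM tamoxifen = 100% inhibition. Hill-fit AC50.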

[4] = Cell Viability - HepG2 (AID 433; calls by dose curve;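 also: potency is read from the fitted curve at half-maximal effect; potency for ATP loss meaning cytotoxicity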); settings: qHTS
How it was run: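 In this qHTS format, a 40 h, 37 °C compound incubation of HepG2 cells in complete medium precedes a 20 min CellTiter-Glo step at room temperature. Tamoxifen and doxorubicin serve as positive controls; Hill-equation fits yield AC50.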

[5] = Cell Viability - MRC5 (AID 434; calls by dose curve;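 also: potency is read from the fitted curve at half-maximal effect; potency reflects cytotoxicity seen as loss of intracellular ATP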); settings: MRC5 lung fibroblast viability, qHTS
How it was run: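 MRC5 normal human lung fibroblasts, 1500 cells/well, exposed to compound for 40 hr at 37 C. Cellular ATP was read by CellTiter-Glo luminescence; data normalized to DMSO and 100 uM tamoxifen, with AC50 from Hill fits.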

[6] = Cell Viability - Mesenchymal (AID 546); settings: mesenchymal cells viability, qHTS; series mostly up to 91.7 µM;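 also: cells exposed to compound for 40 hours before reading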
How it was run: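 Human kidney mesenchymal cells from normal renal glomeruli, 1000 cells/well, rested 5 hr at 37 °C, then treated 40 hr at 37 °C in complete medium. Cellular ATP read by CellTiter-Glo luminescence; AC50 from Hill-equation fits.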

[7] = Cellular Toxicity (caspase-3) HepG2 (AID 654); settings: HepG2 caspase-3 activation, luminescence, 0% = DMSO only, 100% = tamoxifen; series mostly up to 92.2 µM;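 also: cells exposed to compound for 16 hours before reading; 0% = DMSO alone and 100% = caspase signal from 100 µM tamoxifen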
How it was run: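 HepG2 cells (1500/well) were treated 16 h at 37 °C in complete medium, then caspase 3/7 activity was read by Caspase-Glo luminescence. Data were normalized to DMSO and 100 uM tamoxifen; AC50 came from Hill-equation fits of qHTS concentration-response.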

[8] = Cellular Toxicity (caspase-3) HUV-EC-C (AID 656); settings: HUV-EC-C cells, caspase-3 activation (apoptosis), vehicle = 0, 100 µM tamoxifen = 100%; series mostly up to 92.2 µM
How it was run: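 Concentration-dependent caspase 3/7 induction was assessed in HUV-EC-C cells exposed for 16 hours. Data scaled between DMSO and tamoxifen (100 uM) controls.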

[9] = Cellular Toxicity (caspase-3) BJ (AID 658); settings: BJ fibroblasts, luminescence, normalized: DMSO 0%, staurosporine 100%; series mostly up to 91.7 µM
How it was run: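 BJ human foreskin fibroblasts, 1000 cells/well, treated 16 hours at 37 °C in complete medium; caspase 3/7 activity by Caspase-Glo luminescence after 1 hr at room temperature. Normalized to DMSO and 10 uM staurosporine; AC50 from Hill fits.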

[10] = Cellular Toxicity (caspase-3) MRC-5 (AID 659); settings: MRC-5 cells, luminescence, normalized: DMSO 0%, 10 µM staurosporine 100%; series mostly up to 91.7 µM
How it was run: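 MRC-5 human normal lung fibroblasts, 1500 cells/well, treated 16 h at 37 °C in complete medium. Caspase 3/7 measured by Caspase-Glo luminescence after 1 h at room temperature. Normalized to DMSO and 10 uM staurosporine; AC50 from Hill fit.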

[11] = Cellular Toxicity (caspase-3) SK-N-SH (AID 661); settings: SK-N-SH caspase-3 activation, qHTS; series mostly up to 91.7 µM
How it was run: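 Human SK-N-SH neuroblastoma cells, 1500/well, were exposed to compounds for 16 hours at 37 °C. Caspase-Glo 3/7 luminescence was normalized to DMSO (basal) and 10 uM staurosporine (100%), and AC50 came from a Hill fit.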

[12] = Cellular Toxicity (caspase-3) Hek293 (AID 664); settings: HEK293 caspase-3 activation, DMSO = 0%, 100 µM tamoxifen = 100%; at 92.2 µM (top of the series);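 also: cells exposed to compound for 16 h at 37 °C before readout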
How it was run: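 HEK293 cells in complete medium treated 16 h at 37 °C, then Caspase-Glo 3/7 luminescence read after 20 min at room temperature. Normalized to DMSO and 100 uM tamoxifen; AC50 from Hill fit of concentration-response.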

[13] = MultiTox-Fluor Cytotoxicity Assay - LYMP1-001 - Dead Cells (AID 946); settings: LYMP1-001 lymphoblastoid cells, dead-cell protease fluorescence; series mostly up to 92.2 µM
How it was run: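 Seed 2500 LYMP1-001 cells/well, incubate 5 hr at 37 C; add compound, 16 hr at 37 C; add MultiTox-Fluor reagent, 60 min RT; read dead-cell fluorescence Ex/Em=485/520. Normalize to DMSO and 15 uM tetraoctylammonium bromide.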

[14] = Cell Viability - LYMP1-002 - Assay at 16 hr (AID 948); settings: LYMP1-002 lymphoblastoid cell viability; series mostly up to 92.2 µM;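 also: 0% = DMSO alone and full effect = 92 µM tetraoctylammonium bromide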
How it was run: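 In this qHTS, lymphoblastoid LYMP1-002 cells (human) receive compounds for 16 hr at 37 C. Viability is taken from CellTiter-Glo ATP luminescence, and AC50 derives from standard Hill fits.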

[15] = MultiTox-Fluor Cytotoxicity Assay - LYMP1-002 - Live Cells (AID 955); settings: LYMP1-002 lymphoblastoid live-cell protease fluorescence viability; series mostly up to 46.1 µM; also: % is scaled to controls: 0 for no effect and ±100 for the full control effect
How it was run: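 Human lymphoblastoid LYMP1-002 cells, 2500/well, treated 16 h at 37 C in complete medium. Live-cell protease activity via GF-AFC fluorescence (Ex/Em 405/510) after 60 min reagent incubation; AC50 from Hill fits.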

[16] = MultiTox-Fluor Cytotoxicity Assay - LYMP1-003 - Dead Cells (AID 961); settings: LYMP1-003 lymphoblastoid cells, dead-cell protease fluorescence; series mostly up to 92.2 µM; also: nearly all actives have a fitted effect of over 70% in size
How it was run: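 LYMP1-003 lymphoblastoid, 2500 cells/well, 5 hr settle then 16 hr cpd at 37 C; MultiTox-Fluor reagent 60 min RT; Ex/Em 485/520 dead-cell signal; norm. DMSO = 0%, 15 uM tetraoctylammonium bromide = 100%; Hill AC50.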

[17] = Cell Viability - LYMP2-016 (AID 984); settings: LYMP2-016 lymphoblastoid cell viability, qHTS; series mostly up to 92.2 µM; also: % is scaled to controls: 0 for no effect and ±100 for the full control effect; nearly all actives have a fitted effect of over 55% in size
How it was run: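 Concentration-dependent ATP depletion measured in LYMP2-016 lymphoblastoid cells, 24 h, 37 C; luciferase-based luminescent detection; Hill-equation AC50.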

[18] = Cell Viability - LYMP2-026 (AID 989); settings: LYMP2-026 lymphoblastoid cell viability, qHTS; series mostly up to 92.2 µM; also: % is scaled to controls: 0 for no effect and ±100 for the full control effect; nearly all actives have a fitted effect of over 50% in size
How it was run: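 Human lymphoblastoid LYMP2-026 cells, 2500/well, exposed to compound 24 h at 37 C in complete medium. Viability as intracellular ATP by CellTiter-Glo luminescence; AC50 from Hill fits of qHTS concentration-response.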

[19] = qHTS Assay for Identification of Small Molecule Inducers of Hypoxia Response (AID 2120; active = well fitted curve in the direction sought with a large enough effect in the signal ratio, with a control signal flat, not every such curve was filed as active; the % refers to the signal ratio; also: 0% is about no effect); settings: hypoxia response reporter cells, beta-lactamase ratio readout; series mostly up to 104 µM
How it was run: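 HRE-bla ME-180 cells in Opti-MEM with 0.5% dialyzed FBS, pre-plated 4-5 h, then compound titration for 17 h at 37 degrees Celsius. CCF4 loaded 2.5 h at room temperature; 460/530 nm ratio gave %Activity and AC50 for induction.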

[20] = target: Peroxisome proliferator-activated receptor alpha (Homo sapiens) (UniProt Q07869); experiment: qHTS assay for small molecule agonists of the peroxisome proliferator-activated receptor alpha (PPARalpha) signaling pathway (AID 651778); settings: PathHunter PPARalpha complementation, chemiluminescence, 6 h; hits give high values; also: % of control where 0% means no effect
Peroxisome proliferator-activated receptor alpha (Homo sapiens), sequence (Q07869 whole entry, looked up, the tested form may be a part): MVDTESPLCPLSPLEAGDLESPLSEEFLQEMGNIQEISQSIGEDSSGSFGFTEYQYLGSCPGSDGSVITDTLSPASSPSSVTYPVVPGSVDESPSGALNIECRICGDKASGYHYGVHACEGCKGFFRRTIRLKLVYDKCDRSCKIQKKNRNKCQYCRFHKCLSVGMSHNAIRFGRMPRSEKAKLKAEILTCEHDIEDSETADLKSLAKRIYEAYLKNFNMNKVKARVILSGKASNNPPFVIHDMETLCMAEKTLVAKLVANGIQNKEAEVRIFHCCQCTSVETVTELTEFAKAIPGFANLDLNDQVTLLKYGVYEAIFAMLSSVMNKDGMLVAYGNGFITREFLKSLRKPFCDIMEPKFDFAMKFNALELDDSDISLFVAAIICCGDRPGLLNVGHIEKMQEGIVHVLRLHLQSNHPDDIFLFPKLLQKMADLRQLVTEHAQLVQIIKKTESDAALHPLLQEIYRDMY
How it was run: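 Enzyme-fragment complementation assay in which ligand-bound PPARalpha translocates and forms an active enzyme that generates chemiluminescence. Cells were plated overnight, exposed to compound for 6 hr at 37 C, and then given detection reagent for 60 min at room temperature.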

CCCCCc1cc(O)cc(O)c1
inactive: Potency [1] > 92 µM | Potency [2] > 92 µM | Potency [3] > 92 µM | Potency [4] > 92 µM | Potency [5] > 92 µM | Potency [6] | outcome [7] | outcome [8] | outcome [9] | outcome [10] | Potency [11] | caspase-3 activation [12] 1.25% | outcome [13] | outcome [14] | outcome [15] | Potency [16] | Potency [17] | Potency [18] | Potency [19] | max response [20] -5.69%

CC(C)CC(C)N (stereo not given)
inactive: Potency [1] > 92 µM | Potency [2] > 92 µM | Potency [3] > 92 µM | Potency [4] > 92 µM | Potency [5] > 92 µM | Potency [6] | outcome [7] | outcome [8] | outcome [9] | outcome [10] | Potency [11] | caspase-3 activation [12] 1.99% | outcome [13] | outcome [14] | outcome [15] | Potency [16] | Potency [17] | Potency [18] | Potency [19] | max response [20] 1.79%

Cc1cc(Cl)ccc1O
inactive: Potency [1] > 92 µM | Potency [2] > 92 µM | Potency [3] > 92 µM | Potency [4] > 92 µM | Potency [5] > 92 µM | Potency [6] | outcome [7] | outcome [8] | outcome [9] | outcome [10] | Potency [11] | caspase-3 activation [12] 0.112% | outcome [13] | outcome [14] | outcome [15] | Potency [16] | Potency [17] | Potency [18] | Potency [19] | max response [20] -3.66%

C[N+](=O)[O-]
inactive: Potency [1] > 92 µM | Potency [2] > 92 µM | Potency [3] > 92 µM | Potency [4] > 92 µM | Potency [5] > 92 µM | Potency [6] | outcome [7] | outcome [8] | outcome [9] | outcome [10] | Potency [11] | caspase-3 activation [12] -0.684% | outcome [13] | outcome [14] | outcome [15] | Potency [16] | Potency [17] | Potency [18] | Potency [19] | max response [20] -2.13%

CC(=O)NNc1ccccc1
inactive: Potency [1] > 92 µM | Potency [2] > 92 µM | Potency [3] > 92 µM | Potency [4] > 92 µM | Potency [5] > 92 µM | Potency [6] | outcome [7] | outcome [8] | outcome [9] | outcome [10] | Potency [11] | caspase-3 activation [12] -1.37% | outcome [13] | outcome [14] | outcome [15] | Potency [16] | Potency [17] | Potency [18] | Potency [19] | max response [20] -1.86%

CN(C)N=O
inactive: Potency [1] > 92 µM | Potency [2] > 92 µM | Potency [3] > 92 µM | Potency [4] > 92 µM | Potency [5] > 92 µM | Potency [6] | outcome [7] | outcome [8] | outcome [9] | outcome [10] | Potency [11] | caspase-3 activation [12] 5.49% | outcome [13] | outcome [14] | outcome [15] | Potency [16] | Potency [17] | Potency [18] | Potency [19] | max response [20] 0.541%

Source: PubChem BioAssay (NCATS)
